Where “and” joins values, the source holds several entries; their conditions need not be identical. Equal values may be shown once. Compounds without any hit were thinned out: in the full panel of roughly 83,000, 20% have a hit.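 Compound tested at a single concentration for 48 hours in 96-well plates; a percent growth value below 10 was scored as active.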 Calls of active or inactive are those of the source. Where a SMILES comes first, the peptide text is derived from it. The star is where a group is joined. Trt = c1ccc(C(c2ccccc2)(c2ccccc2)*)cc1; Cbz = O=C(OCc1ccccc1)*

The first assay concerns OVCAR-3 ovarian. In words: NCI-60 one-dose screen, 48 h (100 = growth as untreated, 0 = no growth, -100 = all killed). The following applies: 10 µM unless noted.
For `O=C(CC1(O)C(=O)Nc2c(Cl)ccc(Cl)c21)c1ccc(Cl)cc1Cl` (configuration not stated), the growth is 106% (inactive).
Regarding `O=C1N[C@H]2[C@H](CS[C@H]2CCCCC(=O)N(CCP(c2ccccc2)c2ccccc2)CCP(c2ccccc2)c2ccccc2)N1`, the growth was 0.222% (active).
The same measure, in the same setting: for `C=C(Cl)C(=NC(C)(C)C)Nc1ccccc1C` the value was 65.9% (inactive); for `Cc1ccnc(NC(c2ccccc2)c2ccc3cccnc3c2O)c1` (configuration not stated), 19.5% (inactive).
On the same count and under the same terms, the result for `Cc1cc2nc(CS)[nH]c2cc1C` reads 82.6% (inactive); that for `O=C(O)C1C2CC3C(OC(=O)C31)C2Br` (configuration not stated), 110% (inactive) and 106% (inactive); that for `Cc1ccnc2c1ccc1c(C)ccnc12`, 24.9% (inactive).
On the same count and under the same terms, for `COc1ccccc1/C=C\C(=O)c1ccccc1` the value was 110% (inactive).

The next assay has as its system HS 578T breast. The description is as above. The following applies: 10 µM unless noted.
For `COc1cc(/C=C/C(C)=O)ccc1O`, the growth was 113% (inactive).
On the same count and under the same terms, for `CC(C)(C)CC(C)(C)c1ccc(OCCSC(=N)N)cc1` the value was 91.4% (inactive); for `COc1ccc(N=N/N=c2\sc3cc(OC)ccc3n2C)cc1`, 96% (inactive).
The same measure, in the same setting: for `O=C(Oc1cccc2cccnc12)c1ccccc1` the value was 74.9% (inactive) and 123% (inactive); for `S=C(NCCNC(=S)[S][Sn]([c]1ccccc1)([c]1ccccc1)[c]1ccccc1)[S][Sn]([c]1ccccc1)([c]1ccccc1)[c]1ccccc1`, -14.5% (active); for `C[n+]1c(/C=C/c2ccc([N+](=O)[O-])cc2)ccc2ccccc21`, 99.7% (inactive).
Still for that read-out and setting: for `CCC(CCCN(CC)CCc1ccccc1)OC(=O)c1cc(OC)c(OC)c(OC)c1` (configuration not stated) the value was 81.3% (inactive); for `O=C(/C=C\c1ccccc1)N1c2ccccc2CC1c1c[nH]c2ccccc12` (configuration not stated), 75.3% (inactive); for `OC(CNc1ccnc2cc(Cl)ccc12)CNc1ccnc2cc(Cl)ccc12`, 89% (inactive).
Turning to `Cc1ccc(N=C=C(c2ccccc2)c2ccccc2)cc1`, the growth was 91.1% (inactive).
On the same count and under the same terms, the result for `NC(=S)N/N=C/c1ccc(Cl)s1` reads 103% (inactive); that for `CC(=Nc1ccc(N(C)C)cc1)c1ccccc1`, 74.2% (inactive).
On the same count and under the same terms, the result for `CCC(CC)COC(=O)c1ccc(O)c(O)c1` reads 86.8% (inactive); that for `CCC(c1cccc(O)c1)C(CC)c1cccc(O)c1` (configuration not stated), 54.2% (inactive); that for `CCC(=O)Sc1ccccc1C(=O)Nc1ccc(Cl)cc1`, 54.5% (inactive).
Same read-out and setting: for `Nc1ncnc2c1ncn2C1OC(CO)C(O)C1O` (configuration not stated) the value was 125% (inactive) and 77.9% (inactive); for `Cc1ccc2c(ccc3c[n+]4c5ccccc5ccc4n32)c1`, 14.4% (inactive).
Consider `CC1=CC(O)C2CC1C2(C)C` (configuration not stated), for which the growth is 97.5% (inactive) and 106% (inactive).
Regarding `O=C(CC1(O)C(=O)Nc2c(Cl)ccc(Cl)c21)c1ccc(Cl)cc1Cl` (configuration not stated), the growth is 94% (inactive).
Consider `O=C1N[C@H]2[C@H](CS[C@H]2CCCCC(=O)N(CCP(c2ccccc2)c2ccccc2)CCP(c2ccccc2)c2ccccc2)N1`, for which the growth was 84.4% (inactive).
The same measure, in the same setting: the result for `C=C(Cl)C(=NC(C)(C)C)Nc1ccccc1C` reads 96.5% (inactive); that for `Cc1ccnc(NC(c2ccccc2)c2ccc3cccnc3c2O)c1` (configuration not stated), 66.9% (inactive); that for `Cc1cc2nc(CS)[nH]c2cc1C`, 103% (inactive).
Same read-out and setting: the result for `Cc1ccnc2c1ccc1c(C)ccnc12` reads 52.6% (inactive); that for `COc1ccccc1/C=C\C(=O)c1ccccc1`, 86% (inactive).

The next assay relates to NCI/ADR-RES ovarian. The assay is described as above. The conditions noted are these: 10 µM unless noted.
Consider `CC(C)(C)CC(C)(C)c1ccc(OCCSC(=N)N)cc1`, for which the growth is 71.7% (inactive).
Still for that read-out and setting: for `S=C(NCCNC(=S)[S][Sn]([c]1ccccc1)([c]1ccccc1)[c]1ccccc1)[S][Sn]([c]1ccccc1)([c]1ccccc1)[c]1ccccc1` the value was -64.5% (active); for `C[N+](C)=c1ccc2nc3c(cc(NCCCNc4cc5oc6cc(=[N+](C)C)ccc-6nc5c5ccccc45)c4ccccc43)oc-2c1`, 6.53% (active); for `CCC(CCCN(CC)CCc1ccccc1)OC(=O)c1cc(OC)c(OC)c(OC)c1` (configuration not stated), 83.3% (inactive).
On the same count and under the same terms, for `O=C(/C=C\c1ccccc1)N1c2ccccc2CC1c1c[nH]c2ccccc12` (configuration not stated) the value was 73.6% (inactive); for `OC(CNc1ccnc2cc(Cl)ccc12)CNc1ccnc2cc(Cl)ccc12`, 106% (inactive); for `COC(=O)c1nc(=S)[nH]c(C(=O)OC)c1C(=O)c1ccccn1`, 7.03% (active).
Still for that read-out and setting: the result for `O=[N+]([O-])c1ccc2c(N=Nc3ccc4ccccc4c3O)c(O)cc(S(=O)(=O)O)c2c1` reads 86.1% (inactive); that for `O=[N+]([O-])c1ccc(N=Nc2ccc(O)cc2O)cc1`, 52.6% (inactive).
As to `CCC(CC)COC(=O)c1ccc(O)c(O)c1`, the growth was 57.8% (inactive).
Still for that read-out and setting: the result for `COC(=O)C(CSC(c1ccccc1)(c1ccccc1)c1ccccc1)NC(=O)C(CC(N)=O)NC(=O)OCc1ccccc1` (stereo not drawn) (Cbz-Asn-Cys(Trt)-OMe; configuration not given here) reads 63.2% (inactive); that for `CCC(=O)Sc1ccccc1C(=O)Nc1ccc(Cl)cc1`, 52.6% (inactive).
Regarding `Nc1ncnc2c1ncn2C1OC(CO)C(O)C1O` (configuration not stated), the growth was 110% (inactive) and 72% (inactive).
On the same count and under the same terms, for `O=C(Nc1ccc(F)cc1)ON=C1CCCCC1` the value was 105% [100 µM] (inactive); for `CC1=CC(O)C2CC1C2(C)C` (configuration not stated), 108% (inactive) and 109% (inactive).
Same read-out and setting: for `C=C(Cl)C(=NC(C)(C)C)Nc1ccccc1C` the value was 107% (inactive).
Take `Cc1cc2nc(CS)[nH]c2cc1C`: the growth was 95.7% (inactive).
On the same count and under the same terms, the result for `O=C(O)C1C2CC3C(OC(=O)C31)C2Br` (configuration not stated) reads 103% (inactive) and 100% (inactive).
In the case of `Cc1ccnc2c1ccc1c(C)ccnc12`, the growth is 1.41% (active).

These data come from PubChem BioAssay (NCI).
